Test results: PubChem BioAssay (EPA / NIEHS)
Activity calls are given as the source filed them. The calls were made as follows: active = hit-call score of the fitted dose curve at least 0.9, where 1 is the maximum; inactive = score below 0.9.

Key:
Settings in all cases: mRNA level, 48 h; actives raise or lower the signal
[1] = read-out: Early growth response protein 1 (EGR1) transcription factor, EGR1 (gene 1958); assay: LTEA_HepaRG_EGR1: Life Technologies and Expression Analysis (LTEA) Assay for Early growth response protein 1 (EGR1) transcription factor using HepaRG (AID 2283490)
Summary of the method: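 EGR1 expression change in human HepaRG after 48 h chemical exposure, assessed by housekeeping-normalized qRT-PCR; concentration-response up to 100 uM, fitted in both directions against DMSO controls.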

[2] = read-out: Ezrin (EZR), EZR (gene 7430); assay: LTEA_HepaRG_EZR: Life Technologies and Expression Analysis (LTEA) Assay for Ezrin (EZR) using HepaRG (AID 2283491)
Summary of the method: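 HepaRG, 48 h chemical exposure, 8-pt half-log series from 100 uM, 0.5% DMSO vehicle, duplicates. Read-out: EZR mRNA by TaqMan qRT-PCR (Fluidigm array), housekeeping-normalized; bidirectional curve fit vs DMSO baseline.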

[3] = read-out: Cytochrome P450 3A7 (Homo sapiens) (UniProt P24462); assay: LTEA_HepaRG_CYP3A7: Life Technologies and Expression Analysis (LTEA) Assay for CYP3A7 using HepaRG (AID 2283492)
Summary of the method: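 CYP3A7 transcript levels were read by TaqMan qRT-PCR on Fluidigm arrays after 48 h chemical exposure of human HepaRG cells, with housekeeping-gene normalisation. Eight half-log concentrations up to 100 uM in 0.5% DMSO were tested in duplicate.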

CYP3A5 (gene 1577) = assay: LTEA_HepaRG_CYP3A5: Life Technologies and Expression Analysis (LTEA) Assay for CYP3A5 using HepaRG (AID 2283493)
Summary of the method: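 Human HepaRG hepatic cells receive 48 h chemical treatment at eight concentrations (half-log steps from 100 uM) in 0.5% DMSO. Expression of CYP3A5 is quantified by Fluidigm qRT-PCR and normalized to three reference genes.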

[4] = read-out: Fatty Acid-Binding Protein 1 (FABP1), FABP1 (gene 2168); assay: LTEA_HepaRG_FABP1: Life Technologies and Expression Analysis (LTEA) Assay for Fatty Acid-Binding Protein 1 (FABP1) using HepaRG (AID 2283494)
Summary of the method: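 Values reflect bidirectional concentration-response fitting of FABP1 mRNA change against 0.5% DMSO controls. Human HepaRG cultures received eight half-log doses (top 100 uM) for 48 h; expression quantified by TaqMan qRT-PCR with housekeeping-gene normalization.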

[5] = read-out: Cytochrome P450 4A22 (Homo sapiens) (UniProt Q5TCH4); assay: LTEA_HepaRG_CYP4A22: Life Technologies and Expression Analysis (LTEA) Assay for Cytochrome P450 4A22 (CYP4A22) using HepaRG (AID 2283495)
Summary of the method: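 HepaRG, 48 h post-plating -> serum-free induction medium; dosed 48 h, duplicate, 8 conc. (100 uM top, half-log), 0.5% DMSO. Readout: CYP4A22 mRNA by qRT-PCR, ACTB/GAPDH/POLR2A normalization; gain/loss fit relative to DMSO.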

[6] = read-out: Cytochrome P450 7A1 (Homo sapiens) (UniProt P22680); assay: LTEA_HepaRG_CYP7A1: Life Technologies and Expression Analysis (LTEA) Assay for Cytochrome P450 7A1 (CYP7A1) using HepaRG (AID 2283496)
Summary of the method: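 HepaRG, 48 h exposure, 8-pt half-log series from 100 uM, 0.5% DMSO vehicle, duplicates. Readout: TaqMan qRT-PCR mRNA vs three housekeeping genes; bidirectional curve fit against DMSO baseline.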

[7] = read-out: Glutathione S-Transferase (GSTA2), GSTA2 (gene 2939); assay: LTEA_HepaRG_GSTA2: Life Technologies and Expression Analysis (LTEA) Assay for Glutathione S-Transferase (GSTA2) using HepaRG (AID 2283497)
Summary of the method: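 Oxidative-stress marker GSTA2 is quantified by TaqMan qRT-PCR in HepaRG cultures treated 48 h across an eight-point range to 100 uM. Expression is normalized to endogenous controls and compared with 0.5% DMSO vehicle.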

[8] = read-out: Glutamate-cysteine ligase catalytic (GCLC), GCLC (gene 2729); assay: LTEA_HepaRG_GCLC: Life Technologies and Expression Analysis (LTEA) Assay for Glutamate-cysteine ligase catalytic (GCLC) using HepaRG (AID 2283498)
Summary of the method: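 Oxidative-stress marker GCLC is measured as mRNA change in human HepaRG liver cells after 48 h chemical treatment in 0.5% DMSO, eight concentrations from 100 uM. Activity is fitted bidirectionally against vehicle.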

[9] = read-out: growth arrest and DNA damage 45 (GADD45G), GADD45G (gene 10912); assay: LTEA_HepaRG_GADD45G: Life Technologies and Expression Analysis (LTEA) Assay for growth arrest and DNA damage 45 (GADD45G) using HepaRG (AID 2283499)
Summary of the method: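 HepaRG, 48 h exposure, top 100 uM, half-log 8-point series, 0.5% DMSO vehicle, duplicates. Readout: GADD45G transcript by qRT-PCR (Fluidigm array), housekeeping-normalised (ACTB/GAPDH/POLR2A). Bidirectional curve fit vs DMSO baseline.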

[10] = read-out: Glutamate-cysteine ligase regulatory (GCLM), GCLM (gene 2730); assay: LTEA_HepaRG_GCLM: Life Technologies and Expression Analysis (LTEA) Assay for Glutamate-cysteine ligase regulatory (GCLM) using HepaRG (AID 2283500)
Summary of the method: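 Endpoint is GCLM transcript level by qRT-PCR, normalized to three housekeeping genes, after 48 h chemical exposure of human HepaRG cells (0.5% DMSO vehicle, top 100 uM, half-log dilutions). Fitting was bidirectional relative to DMSO.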

[11] = read-out: Glutathione S-transferase M3 (GSTM3), GSTM3 (gene 2947); assay: LTEA_HepaRG_GSTM3: Life Technologies and Expression Analysis (LTEA) Assay for Glutathione S-transferase M3 (GSTM3) using HepaRG (AID 2283501)
Summary of the method: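 qRT-PCR read-out of GSTM3 transcript, normalized to three housekeeping genes, from human HepaRG cells after 48 h chemical exposure. Eight-point half-log series, top 100 uM, 0.5% DMSO vehicle; gain or loss fitted relative to DMSO baseline.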

[12] = read-out: Heat shock 70 kDa protein 1 (HSPA1A), gene 3303; assay: LTEA_HepaRG_HSPA1A: Life Technologies and Expression Analysis (LTEA) Assay for Heat shock 70 kDa protein 1 (HSPA1A) using HepaRG (AID 2283502)
Summary of the method: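 Cells were plated and cultured for 48 h, then switched to serum-free induction medium. Chemicals were added at eight half-log concentrations up to 100 uM for 48 h. RNA was then isolated and HSPA1A measured by qRT-PCR with bidirectional curve fitting against DMSO.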

[13] = read-out: Hypoxia-inducible factor 1-alpha (Homo sapiens) (UniProt Q16665); assay: LTEA_HepaRG_HIF1A: Life Technologies and Expression Analysis (LTEA) Assay for Hypoxia-inducible factor 1 (HIF1A) Trancription factor using HepaRG (AID 2283503)
Summary of the method: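 HIF1A transcript level read by qRT-PCR (ACTB, GAPDH, POLR2A normalization) after 48 h chemical exposure of HepaRG cultures. Eight half-log concentrations, top 100 uM, 0.5% DMSO vehicle, duplicates; bidirectional curve fit against DMSO baseline.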

[14] = read-out: 3-Hydroxy-3-Methylglutaryl-CoA Synthase 2 (HMGCS2), HMGCS2 (gene 3158); assay: LTEA_HepaRG_HMGCS2: Life Technologies and Expression Analysis (LTEA) Assay for 3-Hydroxy-3-Methylglutaryl-CoA Synthase 2 (HMGCS2) using HepaRG (AID 2283504)
Summary of the method: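 qRT-PCR read-out of HMGCS2 transcript, normalised to three housekeeping genes, in HepaRG cells after 48 h chemical exposure. Eight-point curves from 100 uM, half-log dilutions, 0.5% DMSO vehicle; gain or loss fitted relative to DMSO baseline.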

HGF (gene 3082) = assay: LTEA_HepaRG_HGF: Life Technologies and Expression Analysis (LTEA) Assay for Hepatocyte Growth Facto (HGF) using HepaRG (AID 2283505)
Summary of the method: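 HepaRG, 48 h dosing, 8-pt half-log series from 100 uM in 0.5% DMSO, duplicates. Readout: TaqMan qRT-PCR of HGF mRNA, housekeeping-normalized; bidirectional curve fit vs DMSO baseline.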

[15] = read-out: Insulin Like Growth Factor 1 (IGF1), IGF1 (gene 3479); assay: LTEA_HepaRG_IGF1: Life Technologies and Expression Analysis (LTEA) Assay for Insulin Like Growth Factor 1 (IGF1) using HepaRG (AID 2283506)
Summary of the method: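 Cells are thawed, plated and cultured 48 h, then exposed in duplicate to chemical (highest 100 uM, half-log steps, 0.5% DMSO) for another 48 h. Total RNA is analysed by Fluidigm qRT-PCR for IGF1 expression relative to vehicle.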

[16] = read-out: Intercellular Adhesion Molecule 1 (ICAM1), ICAM1 (gene 3383); assay: LTEA_HepaRG_ICAM1: Life Technologies and Expression Analysis (LTEA) Assay for Intercellular Adhesion Molecule 1 (ICAM1) using HepaRG (AID 2283507)
Summary of the method: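 HepaRG, 48 h exposure, 8-pt half-log series from 100 uM, 0.5% DMSO vehicle, duplicates. Readout: TaqMan qRT-PCR mRNA, housekeeping-normalized (ACTB/GAPDH/POLR2A). Bidirectional curve fit vs DMSO baseline.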

[17] = read-out: Insulin-like growth factor-binding protein 1 (IGFBP1), IGFBP1 (gene 3484); assay: LTEA_HepaRG_IGFBP1: Life Technologies and Expression Analysis (LTEA) Assay for Insulin-like growth factor-binding protein 1 (IGFBP1) using HepaRG (AID 2283508)
Summary of the method: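 qRT-PCR mRNA read-out (TaqMan, Fluidigm array), normalised to three housekeeping genes; HepaRG cells, 48 h exposure, 8-pt half-log series from 100 uM, 0.5% DMSO vehicle; bidirectional curve fit vs DMSO baseline.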

[18] = read-out: Interleukin 6 (IL6), IL6 (gene 3569); assay: LTEA_HepaRG_IL6: Life Technologies and Expression Analysis (LTEA) Assay for Interleukin 6 (IL6) using HepaRG (AID 2283509)
Summary of the method: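 Changes in IL6 mRNA, up or down relative to 0.5% DMSO controls, were derived from concentration-response curves in human HepaRG cells treated for 48 h at up to 100 uM, with ACTB, GAPDH and POLR2A as normalizers.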

Measured: outcome

Sequence of Cytochrome P450 3A7 (Homo sapiens) (P24462 whole entry, looked up): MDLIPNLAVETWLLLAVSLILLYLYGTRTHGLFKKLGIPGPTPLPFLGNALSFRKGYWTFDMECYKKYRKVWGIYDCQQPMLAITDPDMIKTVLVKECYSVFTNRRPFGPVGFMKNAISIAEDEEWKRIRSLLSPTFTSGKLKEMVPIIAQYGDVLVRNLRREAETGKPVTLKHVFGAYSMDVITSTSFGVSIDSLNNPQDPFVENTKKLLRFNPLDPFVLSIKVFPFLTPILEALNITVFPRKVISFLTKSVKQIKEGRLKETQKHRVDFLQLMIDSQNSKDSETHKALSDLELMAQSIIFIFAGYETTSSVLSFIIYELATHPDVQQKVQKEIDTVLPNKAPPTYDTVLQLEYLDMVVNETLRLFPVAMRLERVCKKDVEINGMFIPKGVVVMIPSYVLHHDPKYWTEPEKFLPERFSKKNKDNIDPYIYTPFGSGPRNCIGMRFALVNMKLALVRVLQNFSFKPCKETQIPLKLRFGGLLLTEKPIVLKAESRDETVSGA
Sequence of Hypoxia-inducible factor 1-alpha (Homo sapiens) (Q16665 whole entry, looked up): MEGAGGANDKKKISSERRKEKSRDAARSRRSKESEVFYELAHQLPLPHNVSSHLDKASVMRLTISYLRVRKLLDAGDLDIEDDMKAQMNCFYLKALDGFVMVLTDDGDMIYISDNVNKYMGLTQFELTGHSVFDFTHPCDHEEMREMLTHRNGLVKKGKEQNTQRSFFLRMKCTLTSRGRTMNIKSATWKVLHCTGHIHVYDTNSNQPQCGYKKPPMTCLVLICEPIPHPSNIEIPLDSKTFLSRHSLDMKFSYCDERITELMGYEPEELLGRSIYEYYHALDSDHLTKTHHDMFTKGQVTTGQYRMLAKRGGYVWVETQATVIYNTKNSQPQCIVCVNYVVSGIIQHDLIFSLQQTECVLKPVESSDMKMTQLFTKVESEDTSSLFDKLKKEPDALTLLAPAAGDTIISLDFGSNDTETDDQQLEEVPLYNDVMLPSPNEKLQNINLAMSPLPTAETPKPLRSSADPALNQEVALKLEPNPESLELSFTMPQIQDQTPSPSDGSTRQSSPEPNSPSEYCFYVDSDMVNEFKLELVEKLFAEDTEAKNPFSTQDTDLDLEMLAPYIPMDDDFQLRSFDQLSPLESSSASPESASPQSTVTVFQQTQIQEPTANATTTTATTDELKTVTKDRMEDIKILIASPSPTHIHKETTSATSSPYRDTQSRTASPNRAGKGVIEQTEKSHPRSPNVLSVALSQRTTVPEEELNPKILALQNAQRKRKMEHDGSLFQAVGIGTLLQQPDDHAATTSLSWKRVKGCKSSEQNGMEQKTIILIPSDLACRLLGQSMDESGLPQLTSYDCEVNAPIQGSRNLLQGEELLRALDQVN

CCC(C)=NO
inactive: [1] | [2] | [3] | CYP3A5 (gene 1577) | [4] | [5] | [6] | [7] | [8] | [9] | [10] | [11] | [12] | [13] | [14] | HGF (gene 3082) | [15] | [16] | [17] | [18]
